Measurements reported in PubChem BioAssay (EPA / NIEHS).
Calls of active or inactive are those of the source. Rule for the calls: active = hit-call score of the fitted dose curve at least 0.9, where 1 is the maximum; inactive = score below 0.9.

Read-out: Interleukin-8 (IL8), CXCL8 (gene 3576)
Experiment: BSK_BE3C_IL8: BioMAP Diversity Plus: BE3C Assay for Interleukin-8 (IL8) Biomarker Activity (AID 2284280)
Conditions: primary human bronchial epithelial cells
Experimental: BSK_BE3C is a cell-based, multiplexed-readout assay that uses bronchial epithelial cell, a human lung primary cell, with measurements taken at 24 hours after chemical dosing in a 96-well plate.BSK_BE3C_IL8 is an assay component measured in the BSK_BE3C assay. It measures IL-8 antibody related to regulation of gene expression using ELISA technology.Data from the assay component BSK_BE3C_IL8 was analyzed at the endpoint, BSK_BE3C_IL8, in the positive analysis fitting direction relative to DMSO as the negative control and baseline of activity. Using a type of binding reporter, gain or loss-of-signal activity can be used to understand protein changes. To generalize the intended target to other relatable targets, this assay endpoint is annotated to the 'cytokine' intended target family, where the subfamily is 'interleukins'.
The levels of cell surface (or secreted, indicated by the prefix "s") biomarker endpoints were measured by ELISA. Overt cytotoxicity to cells in confluent adherent cultures (all systems other than the BT system) was assessed by measuring total protein levels using sulforhodamine B (SRB) staining in parallel cultures at the time of biomarker measurements, indicated as SRB endpoints. For proliferation assays for adherent cell types, individual cell types are cultured at sub-confluence and relative cell numbers quantified by SRB staining at time points optimized for each system (48 h: 3C and CASM3C systems; 72 h: BT and HDF3CGF systems; 96 h: SAg system). SRB was performed by staining cells with 0.1% SRB after fixation with 10% TCA and reading wells at 560 nm.Viability and proliferation of PBMC (T cells) was quantified by Alamar Blue reduction for the SAg and BT systems. For PBMC viability (referred to as PBMC Cytotoxicity within the assay endpoint names), cells were plated (75,000/well in a 96-well plate) and then chemical samples added for 1 h before addition of activators, SEB and TSST-1 (20 ng/mL final concentration each). Cells were incubated for 90 h. Then, Alamar Blue (20 uL/well) (Invitrogen, Cat DAL1100) was added for 6 h, and the plates were read with a fluorescence microplate reader at 546/580 nm (excitation/emission). For PBMC proliferation, cells were plated and activated as above but incubated for only 16 h prior to addition of Alamar Blue. Plates were read after 6 h.

Question: For O=S(=O)(O)C(F)(F)C(F)(F)OC(F)(F)C(F)(F)F, which outcome is on record?
Answer: Its outcome is “inactive”.

Question: With C=C(C)C(=O)OCCC(F)(F)C(F)(F)C(F)(F)C(F)(F)C(F)(F)C(F)(F)C(F)(F)C(F)(F)F as the compound, how does the outcome read?
Answer: Its outcome is “inactive”.

Question: How did the outcome turn out when CCn1cc(C(=O)O)c(=O)c2ccc(C)nc21 was run?
Answer: Its outcome is “inactive”.

Question: For CCCCN(CCO)CCO, which outcome is on record?
Answer: The outcome was “inactive”.

Question: CC(C)CCCC(C)(C)O was tested. Which outcome did it give?
Answer: Its outcome is “inactive”.

Question: Which outcome does the source give for c1ccc(OCCOc2ccccc2)cc1 here?
Answer: Its outcome is “inactive”.

Question: How did the outcome turn out when CC(=O)c1ccc(C)cc1 was run?
Answer: The outcome was “inactive”.

Question: O=C(O)C(F)(F)C(F)(F)C(F)(F)C(F)(F)C(F)(F)C(F)(F)C(F)(F)C(F)F was tested. Which outcome did it give?
Answer: Its outcome is “inactive”.

Question: How did the outcome turn out when OCC(F)(OC(F)(F)C(F)(OC(F)(F)C(F)(F)C(F)(F)F)C(F)(F)F)C(F)(F)F (stereo not drawn) was run?
Answer: The outcome was “inactive”.

Question: How did the outcome turn out when C=C(F)C(=O)OC(C(F)(F)F)C(F)(F)F was run?
Answer: Its outcome is “inactive”.

Question: Which outcome does the source give for CC(C)(CO)CO here?
Answer: The outcome was “inactive”.

Question: With O=C(O)C(F)(F)OC(F)(F)C(F)(F)OC(F)(F)C(F)(F)C(F)(F)C(F)(F)F as the compound, how does the outcome read?
Answer: Its outcome is “inactive”.

Question: With CCCO[Si](OCCC)(OCCC)OCCC as the compound, how does the outcome read?
Answer: The outcome was “inactive”.
